Measured values taken from PubChem BioAssay AID1946 (Johns Hopkins Ion Channel Center, 2009).
The campaign covered roughly 2,400 compounds. About 180 (7.5%) were called active. The sample as a whole holds a higher share of actives than the screen did. A number with no mark means an inactive call.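 How the source made its calls: active means readout below zero, meaning a drop past 3 SD under the dofetilide-free negative control mean; inactive means the rest.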

What follows are compounds tested against Potassium voltage-gated channel subfamily KQT member 2 (Rattus norvegicus) (UniProt O88943) (assay: KCNQ2 blockade in CHO cells – cell-based, FluxOR thallium flux, counter-screen for hERG block protector project, confirmation (AID 1946)). Settings: FluxOR thallium flux fluorescence, at 10 µM, stronger effect = lower value, zero marks the 3-SD hit cutoff.
Sequence of Potassium voltage-gated channel subfamily KQT member 2 (Rattus norvegicus) (O88943 whole entry, looked up): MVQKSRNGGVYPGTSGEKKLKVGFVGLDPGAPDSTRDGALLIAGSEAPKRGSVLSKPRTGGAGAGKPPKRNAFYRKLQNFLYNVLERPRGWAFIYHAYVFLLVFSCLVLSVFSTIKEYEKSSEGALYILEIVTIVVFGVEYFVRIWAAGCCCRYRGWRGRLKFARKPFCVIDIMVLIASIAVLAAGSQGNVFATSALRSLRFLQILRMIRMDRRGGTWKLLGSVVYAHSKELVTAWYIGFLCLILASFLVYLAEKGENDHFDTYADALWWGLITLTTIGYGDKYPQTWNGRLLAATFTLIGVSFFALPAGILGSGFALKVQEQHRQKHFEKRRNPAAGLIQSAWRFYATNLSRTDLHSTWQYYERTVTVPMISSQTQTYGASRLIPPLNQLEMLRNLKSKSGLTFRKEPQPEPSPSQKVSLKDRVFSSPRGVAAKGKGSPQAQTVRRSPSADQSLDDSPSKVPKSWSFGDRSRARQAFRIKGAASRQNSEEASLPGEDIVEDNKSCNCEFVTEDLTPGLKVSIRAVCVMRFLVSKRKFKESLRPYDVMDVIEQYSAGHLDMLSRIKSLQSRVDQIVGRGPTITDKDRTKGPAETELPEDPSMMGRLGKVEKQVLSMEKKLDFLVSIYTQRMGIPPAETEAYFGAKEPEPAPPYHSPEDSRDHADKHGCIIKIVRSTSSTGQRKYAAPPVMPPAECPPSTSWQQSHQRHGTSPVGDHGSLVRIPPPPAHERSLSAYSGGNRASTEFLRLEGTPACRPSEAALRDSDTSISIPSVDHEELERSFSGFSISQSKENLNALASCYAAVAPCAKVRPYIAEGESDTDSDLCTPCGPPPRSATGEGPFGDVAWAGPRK

SMILES	activity change vs negative control
Oc1ccc(N2CCN(C(c3cccnc3)c3nnnn3Cc3ccccc3)CC2)cc1 (stereo not given)	19.3%
COC(=O)c1sc(NC(=S)NC(=O)c2ccccc2C)nc1C	41%
Cc1ccc(C(=O)N/N=C(/CC(=O)c2cccs2)C(F)(F)F)cc1	28.2%
Cc1cc(C)c(C(=O)c2ccc(C(=O)N3CCCCC3)cc2)c(C)c1	32.9%
C=Cc1ccc(Cn2c(=O)n(CCCOC)c(=O)c3sccc32)cc1	-5.9% (active)
CCSc1nnc(NC(=O)CC(C)C)s1	10.8%
O=C(Nn1cnnc1)c1ccncc1	12.7%
S=c1nc(Cc2ccccc2)[nH]c2ccccc12	98.8%
Cc1nn(C(=O)CNC(=O)c2ccccc2)c(C)c1C	46.6%
O=C(O)C1C2CCC(O2)C1C(=O)Nc1ccc(F)c(Cl)c1 (stereo not given)	10.3%
CC(C)c1ccc(NC(=O)C2CC3CCC2C3)cc1 (stereo not given)	45.1%
COc1ccc(N2CC(C(=O)OCC(=O)Nc3ccccc3C)CC2=O)cc1 (stereo not given)	9%
CC1CCCCC1n1c(=S)[nH]c2ccccc2c1=O (stereo not given)	28%
COc1ccccc1CC(=O)Nc1ccc(OC)c(OC)c1	9.2%
NC(=O)C1CCN(C(=O)c2cc3c(s2)CCCC3)CC1	41.4%
Cc1ccc(C(=O)CC(=O)COc2ccc(Cl)cc2C)cc1	13.2%
COc1ccccc1C(=O)NNC(=O)C(=O)Nc1cccc(Cl)c1C	160%
O=c1[nH]c(C(Cl)(Cl)Cl)nc2ccc3ccccc3c12	37%
C#CCN1C(=O)S/C(=C\c2ccc(-c3ccc(C(=O)O)cc3C)o2)C1=O	7.6%
COc1ccc(-c2cc(=O)oc3cc(OCC(C)=O)ccc23)cc1	-6.4% (active)
Cn1ncc2c(O/N=C(\N)c3ccc(C(F)(F)F)cc3)ncnc21	7.4%
S=c1nc(COc2ccccc2)[nH]c2ccccc12	159%
O=C(Nc1cccc(N=Cc2cc(Cl)cc(Br)c2O)c1)c1ccco1	53.8%
C=CCN(CC=C)C(=S)NC(=O)c1ccc([N+](=O)[O-])cc1	72.2%
COc1ccc(NC(=S)NC(NC(=O)c2cccc3ccccc23)C(Cl)(Cl)Cl)c([N+](=O)[O-])c1 (stereo not given)	-0.3% (active)

SMILES	activity change vs negative control
Cc1ccc(C(C)C)c(OCc2n[nH]c(=S)o2)c1	32.2%
COc1ccc(C(=O)CC(=O)C(=O)Nc2ccccc2)cc1	32.5%
O=C(COC(=O)C1CCC(=O)N1)Nc1ccc(Oc2ccccc2)cc1 (stereo not given)	10.5%
O=C(Nc1nc2c(F)cc(F)cc2s1)C1COc2ccccc2O1 (stereo not given)	3.8%
CC(C)N1CC(C(=O)Nc2ccc(Cl)c(Cl)c2)CC1=O (stereo not given)	-0.8% (active)
CCOC(=O)C(C)Sc1nc2c(c(-c3cccs3)c1C#N)CCC2 (stereo not given)	6.3%
CN1CCN(S(=O)(=O)c2cccc(S(=O)(=O)c3ccc(Cl)cc3)c2)CC1	13.6%
O=C(Nc1ccc(Oc2cccnc2)cc1)c1cccc([N+](=O)[O-])c1	13.8%
O=C(COc1ccc([N+](=O)[O-])cc1)Nc1cccnc1	-4.2% (active)
C/C(=N\Nc1nc2ccccc2nc1C)c1ccccc1O	35.1%
N#Cc1c(-c2ccc(Cl)cc2)cc(-c2cccs2)nc1SCC(=O)O	-10.2% (active)
O=C(COc1ccccc1Cl)NC(=S)Nc1ccccc1N1CCCC1	6.2%
O=C(CCCc1c[nH]c2ccccc12)Nc1ccc(S(=O)(=O)Nc2ncccn2)cc1	-0.6% (active)
CC1=NN(c2nc(-c3ccccc3)cs2)C(=O)C1N=Nc1ccccc1 (stereo not given)	-5% (active)
Cc1ccc(N/C=C/C(=O)c2cccs2)cc1	5%
C=CCn1c(=S)[nH]c2scc(-c3ccc(C)o3)c2c1=O	102%
O=C(Nc1cccc2[nH]ncc12)c1ccc(F)cc1	-2.9% (active)
Cn1c(NNC(=O)C(c2ccccc2)c2ccccc2)cc(=O)n(C)c1=O	12.8%
O=C(Nc1nc(=O)c2ccccc2s1)c1ccc(Cl)cc1	23.9%
Cc1ccc(C(=O)Sc2cccccc2=O)cc1	102%
CCOC(=O)c1sc2nc(C)[nH]c(=S)c2c1C	32.7%
Cc1ccc(C(=O)Nc2nc(=O)n(C)s2)cc1	15.9%
O=C(COc1ccccc1)Nc1ccc(S(=O)(=O)Nc2ccccn2)cc1	0.2%
CCCOc1ccc(OC(=O)c2ccc(Br)o2)cc1	20.9%
Nn1c(SCC(=O)Nc2ccccc2F)nnc1C1CCCCC1	10.9%

SMILES	activity change vs negative control
CC1=NN(C(=O)c2ccc(Cl)cc2)C(O)(c2ccccc2)C1 (stereo not given)	16%
Cc1ccc(NC(=O)CN2C(=O)S/C(=C\c3ccc(-c4cccc(C(=O)O)c4C)o3)C2=O)cc1	-4% (active)
CCC(=O)N(CC)c1nc(-c2ccc(OC)cc2)cs1	60.4%
Cc1ccc(-c2n[nH]c(=S)nc2-c2ccc(C)cc2)cc1	15.9%
Oc1c(Cl)cc(Cl)cc1/C=N/c1ncn[nH]1	53.4%
Cc1c(C)c2ccc(OCC(=O)N[C@@H](Cc3ccccc3)C(=O)O)cc2oc1=O	11.8%
Nn1c(SCC(=O)Nc2ccc(OC(F)F)cc2)nnc1-c1ccco1	-0.2% (active)
S=c1[nH]c2cc(-c3ccccc3)ccc2o1	114%
CCOC(=O)c1sc2ncnc(NCC(c3cccs3)N(C)C)c2c1C (stereo not given)	61%
Cc1ccc(C(=O)NNc2cc(N3CCCC3)nc(N3CCCC3)n2)cc1	39.7%
S=c1[nH]c2cc(Cl)ccc2s1	121%
C/C(O)=C/c1nc2ccccc2[nH]c1=O	-2% (active)
C=CCn1c(=S)[nH]c2scc(-c3cccs3)c2c1=O	121%
COC(=O)CNc1nc(Cl)nc(Nc2ccc(C)cc2)n1	-0.4% (active)
O=C(NC(=S)N1CCN(c2nc(-c3ccccc3)cs2)CC1)c1cncc(Br)c1	76.4%
O=C(COc1ccccc1)NC(=S)N1CCc2ccccc21	25.7%
O=C(NCC1CCCO1)c1ccc2c(=O)n(Cc3ccco3)c(SCC(=O)N3CCCC3)nc2c1 (stereo not given)	32.7%
O=C(NC(=S)NCCC1=CCCCC1)c1ccc(Br)o1	26.5%
O=C(Nc1nc(-c2ccccc2)c(-c2ccccc2)o1)c1ccc(F)cc1	40.3%
O=C(CSc1nnc(-c2ccncc2)o1)c1cccc([N+](=O)[O-])c1	-7.8% (active)
CC(C)OC(=O)CSc1nnc(C2CCCCC2)n1N	6%
COC(=O)Oc1ccc(/C=C/C(=O)OC(C)C)cc1OC(=O)OC	24.5%
S=c1nc(-c2ccccc2)[nH]n1-c1ccccc1	73.2%
COc1ccc(S(=O)(=O)N2CCCC(C(=O)Nc3ccc(OC)c(OC)c3)C2)cc1 (stereo not given)	5.6%
O=C(CCCOc1ccc(Cl)cc1Cl)Nc1ccccc1C(=O)O	-11.5% (active)

SMILES	activity change vs negative control
C=CCn1c(=S)[nH]c2ccc(Br)cc2c1=O	40.2%
Cc1c(C(=O)NC(=S)NCc2cccnc2)oc2ccccc12	5.5%
COc1ccc(CCNC(=O)c2ccc3c(c2)OCO3)cc1	5%
O=C(Nc1ccc(Cl)c(-c2nc3ccccc3[nH]2)c1)c1cccnc1	-19.3% (active)
CC(C)Oc1cccc(C(=O)N2CCCC2)c1	9.7%
O=C(CNCC1CCCO1)N1CCCCCC1 (stereo not given)	8.2%
Cc1ccc(C(=O)NC(C)c2ccc(C)c(C)c2)s1 (stereo not given)	53.7%
CCOC(=O)C1=NN(C(=O)c2ccccc2)C(O)(c2ccc(C)cc2)C1 (stereo not given)	32%
CCOC(=O)c1c(NS(=O)(=O)Cc2ccccc2)sc2c1CCCC2	62%
C/C(=N\NC(=O)c1cc2ccccc2cc1O)c1cc2ccccc2o1	112%
COc1ccc(-c2cc(C(=O)N3CCCC3)no2)cc1OC	24%
O=C(NC(=S)Nc1nc(-c2ccc([N+](=O)[O-])cc2)cs1)c1ccco1	42%
S=c1[nH]nc(-c2ccco2)n1/N=C/C(Cl)=C/c1ccccc1	10.3%
COc1ccc(C(=O)NCC(=O)OCn2nnc3ccccc3c2=O)cc1OC	5.4%
Cc1csc(NC(=S)NC(=O)c2ccccc2)n1	36.6%
COc1ccccc1Cn1c(=S)[nH]c2ccc(Br)cc2c1=O	7.2%
Cc1ccc(-n2ncc3c2CCCC3NC(=O)c2csnn2)cc1C (stereo not given)	-1.1% (active)
CC(C)n1c(=S)[nH]c2scc(-c3cccs3)c2c1=O	119%
CCCOc1ccc(C(=O)NNC(=S)NC(=O)c2cccs2)cc1	-12.7% (active)
Cc1cccc(OCC(=O)NC(=S)N2CCCc3ccccc32)c1	-0.9% (active)
O=C(COc1ccc(Cl)cc1Cl)NC(=S)N1CCCc2ccccc21	0.8%
C/C(=N\NC(N)=S)c1cccnc1	-3.2% (active)
CN(C(=O)CSc1ncnc2sc(-c3ccccc3)cc12)C1CCS(=O)(=O)C1 (stereo not given)	94.7%
COc1cccc([C@@H]2Oc3ccc(OC)cc3C(=O)[C@H]2OC(=O)NCc2ccc3c(c2)OCO3)c1	2.3%
Cc1cccc(C(=O)NC(=S)N2CCc3ccccc3C2)c1	50.3%
